ClpP mod: qHTS Assay for Activators of ClpP. ATP-dependent Clp protease proteolytic subunit (Bacillus subtilis (strain 168)), P80244. purified B. subtilis ClpP, FRET peptide cleavage, 20 min. Potency, µM (top dose mostly 57.5 µM), without a hit: top-dose activity change, negative = active. 1.9% of 340,000 active; active means well fitted falling curve with a large enough effect; inconclusive means small, poorly fitted or top-dose-only effect; inactive means no such curve, though single readings can be large or run the other way; further: potency means the concentration at half of the fitted maximal effect; the source files actives as falling curves though it sought activators and does not explain the sign; nearly all actives have a fitted effect of over 65% in size
Target sequence (P80244 whole entry, looked up): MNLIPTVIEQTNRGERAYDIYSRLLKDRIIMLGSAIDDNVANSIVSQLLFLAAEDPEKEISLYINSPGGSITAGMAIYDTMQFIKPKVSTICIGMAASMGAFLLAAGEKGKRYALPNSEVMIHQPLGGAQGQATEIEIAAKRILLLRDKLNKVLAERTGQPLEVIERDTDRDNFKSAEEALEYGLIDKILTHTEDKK
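FRET quenching reversal measured ClpP activation: 10 microg/mL B. subtilis ClpP at pH 8 with the FRET-FV decapeptide, read at 430 nm after 320 nm excitation. The 20-min minus 0-min signal was scaled between DMSO/no-enzyme wells and ADEP (5.8 microM final).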
TCR activator: Activators of T cell receptors: qHTS campaign; primary human leukocytes, anti-CD3, IL-2 HTRF, 48 h; Potency, µM (doses to about 9.22 µM), for the others: top-dose activation of IL-2 secretion, actives largely listed as activators; 330,000 tested, under 10 active; AID 504894, 2011; further: % of control where 0% means no effect
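HTRF read-out of IL-2 secretion: europium cryptate donor excited at 320nm, d2 acceptor emission at 665nm. Cells were primary human leukocytes incubated 48 hr with compounds and a-CD3 beads, supplying TCR signal only.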
Sfp PPTase inh: qHTS Assay for Inhibitors of Bacillus subtilis Sfp phosphopantetheinyl transferase (PPTase) | 4'-phosphopantetheinyl transferase ffp (Bacillus subtilis), Q9F4F7 | AID 1490, 2009 | Potency, µM, for the others: largest response in the series, negative = inhibition, most hits filed as inhibitors | 3.5% of 310,000 active | Biochemical Sfp PPTase activity, qHTS;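 further: the enzyme is Sfp with the accession as filed and its product quenches rhodamine fluorescence; potency means the concentration at half of the fitted maximal effect; 0% = enzyme reaction without inhibitor and -100% = no enzyme wells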
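Fluorescence-quenching assay: 15 nM Sfp-PPTase preincubated 15 min at room temperature with compound, then 5 uM rhodamine-CoA and 12.5 uM BHQ-2-labelled YbbR peptide added. Fluorescence (ex 525/em 598 nm) read at start and after 30 min; difference gives rate.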
uPA generation: qHTS for Inhibitors of Cell Surface uPA Generation. 0.31% of 330,000 active. cell surface uPA generation assay, qHTS. Potency, µM (doses to about 38.3 µM), inactives show at the top dose activity change, negative = inhibition, usual class: inhibitors; active means well fitted inhibition curve with a large enough effect; inconclusive means small, poorly fitted or top-dose-only effect; inactive means no such curve, though single readings can be large or run the other way; tested in mouse RAW 264.7 cells; further: potency means the concentration at half of the fitted maximal effect; on the % scale 0 is the no-effect control and ±100 the full control effect; nearly all actives have a fitted effect of over 55% in size
The depositor's hits bear a star; ? = inconclusive; . = no result given; ! = a repeat was not active; [ ] = another dose, or the depositor's remark. Compounds with a hit are over-represented: about 4.2% of the library has one in this group of screens. Unless noted, the call rests on the fitted dose curve; in most records, active means well fitted curve in the direction sought with a large enough effect; inconclusive means small, poorly fitted or top-dose-only effect, or another doubt; inactive means no such curve, though single readings can be large; an effect the other way counts as inactive or inconclusive.

SMILES	ClpP mod	TCR activator	Sfp PPTase inh	uPA generation
CCc1ccc(NC(=O)CSc2ccc(-c3ccco3)nn2)cc1	1%	7%	35µM*	-2%
CCOc1ccc(-n2c(-c3ccco3)n[nH]c2=S)cc1	?	-3%	50µM*	-4%
S=C(NN=C(c1ccccc1)c1ccccn1)N(Cc1ccccn1)Cc1ccccn1	-1%	-3%	.	-12%
O=C1OCc2cccc([N+](=O)[O-])c21	2%	1%[46.1 µM]	2%	0%
CO[C@@H]1COC(=O)C/C=C\[C@@H](C)[C@H](OC)COC(=O)[C@H](COCc2ccccc2)NC(=O)C/C=C\[C@H]1C	.	.	-11%	.
COc1cc(C(=O)Oc2c(OC)cc(C(=S)N3CCOCC3)cc2OC)cc(OC)c1OC	-1%	-1%	9%	-15%
O=C(Nc1cccc(F)c1)C1CCN(C(=O)c2ccc(Cl)cc2)CC1	25µM*	2%[46.1 µM]	8%	-8%
CCOC(=O)c1sc(=S)n(C)c1NC(=O)c1cccc(Br)c1	-1%	-6%	18µM*	13%
Cc1ccc2nc(-c3ccc(C)c(NC(=O)COc4ccc(Br)cc4)c3)oc2c1	-14%	.	.	.
CCCCN(CC)CCCNC(=O)c1cn(CC(C)C)c(=O)c2c1c1ccccc1n2C	20µM*!	5%	-15%	-4%
CCC(C)Sc1cccc(-c2nc3ccc(C)cn3c2NC2CCCCC2)c1 (configuration not stated)	16µM*!	4%	.	5%
O=C1C2CCC(C2)[C@@H]2CCCCN12 (some centres not stated)	.	.	12%	.
Cc1ccc(NC(=O)Cn2c(=O)n(Cc3ccc4c(c3)OCO4)c(=O)c3ccc(C(=O)NC4CCCCC4)cc32)cc1	-11%	.	.	.
CC1CCCCC1NC(=O)COC(=O)COc1ccccc1Cl (configuration not stated)	1%	-3%	5%	.
COc1cccc(C(=O)CSc2nccn2C)c1	.	-5%	56µM*	0%
O=c1[nH]c(CN2CCN(c3ccc(O)cc3)CC2)nc2scc(-c3ccc(Cl)cc3)c12	1%	3%	7%	5µM*
O=C(COc1ccc([N+](=O)[O-])cc1)N/N=C/c1ccccn1	1%	-2%	79µM*	2%
CC(=O)c1cccc(-c2ccnc3c2CC(C(=O)Nc2cccc(C(F)(F)F)c2)O3)c1 (configuration not stated)	-1%	.	.	.
Cc1ccc(C)c(C(=O)CSc2n[nH]c(C)n2)c1	-1%	1%	79µM*	4%
CCCc1cc(=O)oc2c(C)c(OCc3nn[nH]n3)ccc12	4%	-2%	-4%	-3%
O=C1c2cccc3cccc(c23)C(=O)N1CCN1CCN(CC(O)COc2ccc3ccccc3c2)CC1 (configuration not stated)	-6%	-4%[46.1 µM]	25µM*	2%
S=c1[nH]nc(-c2ccco2)n1-c1ccccc1Cl	.	7%	-7%	4%
Cc1nc2sc(C(c3ccco3)N3CC(C)OC(C)C3)c(O)n2n1 (configuration not stated)	3%	-5%	25µM*	1%
CC1CC(C)CN(CCOCCSc2ccccc2)C1 (configuration not stated)	1%	1%[46.1 µM]	-20%	0%
CC1CCCCC1NC(=O)COC(=O)c1c2c(nc3ccccc13)/C(=C/c1ccco1)CC2 (configuration not stated)	2%	-6%[46.1 µM]	-53%	2%
SMILES	ClpP mod	TCR activator	Sfp PPTase inh	uPA generation
Cc1ccc(N=C/C(C(=O)C(F)(F)F)=C(\O)c2ccco2)cc1Cl	16µM*	-29%[46.1 µM]	-12%	-3%
CSc1nnc2c3cc(C)ccc3n(Cc3ccccc3)c2n1	-1%	-11%	56µM*	-2%
COc1cc(N=c2ssnc2Cl)cc(OC)c1OC	-3%	9%	14µM*	-1%
Cc1ccc(NC(=S)N(CCCN2CCOCC2)Cc2ccccn2)cc1Cl	0%	3%[46.1 µM]	32µM*	-3%
Cc1cccc(NS(=O)(=O)c2ccc3c(c2)C(C)(C)C(=O)N3C)c1	1%	.	.	.
COc1ccc(CNC(=O)c2cc3cccc4c3n2CC(C)S4)cc1 (configuration not stated)	32µM*	.	.	.
CN(CC(=O)Nc1ccc(Cl)cc1)C(=O)CNC(=O)c1cccs1	-1%	.	.	-12%
CCOc1ccc(-c2csc(N)c2C(=O)OC)cc1	2%	9%	45µM*	-3%
CCOC(=O)c1cnn(-c2nc(-c3ccccc3F)cs2)c1C(F)(F)F	35µM*	-1%	0%	.
COc1ccc(Cl)cc1C(=O)Nc1sc2c(c1C(=O)OC(C)C)CCCC2	-4%	.	.	.

Screening data: PubChem BioAssay, National Center for Advancing Translational Sciences (NCATS)
